The supplement of paper PMC8007513
Counter-ions that a name gives are not always drawn. ± gives the standard error. Among all 1,300 compounds or so, about 130 (10%) showed an effect of 50% or more. The sample holds strong results, similar compounds and a random draw of the others, so the mix is not that of the screen.

Test system: Trichoderma virens ATCC 9645
Assay: growth yield (OD600) with compound + IPBC relative to untreated control; higher = less growth inhibition
Conditions: compound concentration: 100 uM, IPBC concentration: 200 ng/ml
Method in brief: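 Growth appears as means of duplicate screens, relative to the control containing neither agent. To obtain it, OD600 was read on a BioTek EL800 at 40 h and 72 h. The cultures were 100 μl aliquots in 96-well plates at 30 °C, holding Trichoderma virens ATCC 9645 spores at 15,000 spores ml^−1 in potato dextrose broth, library compounds at 100 μM final, and, in some wells, a biocide at 200 ng ml^−1.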

Compound	growth yield (40 h) [%]	growth yield (72 h) [%]
Clc1ccc(CSC(Cn2ccnc2)c2ccc(Cl)cc2Cl)cc1 (configuration not stated) [Sulconazole nitrate] + CCCCNC(=O)OCC#CI [3-iodo-2-propynyl butylcarbamate (IPBC)]	3.02 ± 0.16	2.41 ± 0.1
CCCCc1ncc(/C=C(\Cc2cccs2)C(=O)O)n1Cc1ccc(C(=O)O)cc1 [Eprosartan mesylate] + CCCCNC(=O)OCC#CI [3-iodo-2-propynyl butylcarbamate (IPBC)]	112 ± 9.7	109 ± 4.1
NCCCCCC(=O)O [Aminocaproic acid] + CCCCNC(=O)OCC#CI [3-iodo-2-propynyl butylcarbamate (IPBC)]	103 ± 13	98.9 ± 6.8
O=C(OCC(O)CO)c1ccccc1Nc1ccnc2cc(Cl)ccc12 (configuration not stated) [Glafenine hydrochloride] + CCCCNC(=O)OCC#CI [3-iodo-2-propynyl butylcarbamate (IPBC)]	84.3 ± 2.4	97.3 ± 1.3
CC=CC(=O)N(CC)c1ccccc1C [Crotamiton] + CCCCNC(=O)OCC#CI [3-iodo-2-propynyl butylcarbamate (IPBC)]	98.8 ± 5.1	102 ± 2.2
CC(NC(C)(C)C)C(=O)c1cccc(Cl)c1 (configuration not stated) [Bupropion hydrochloride] + CCCCNC(=O)OCC#CI [3-iodo-2-propynyl butylcarbamate (IPBC)]	92.1 ± 5.4	98.5 ± 3
O=C(O)/C=C/c1ccc(Cn2ccnc2)cc1 [Ozagrel hydrochloride] + CCCCNC(=O)OCC#CI [3-iodo-2-propynyl butylcarbamate (IPBC)]	105 ± 12	103 ± 8.7
COc1cccc(N(C)C(=S)Oc2ccc3c(c2)CCCC3)n1 [Liranaftate] + CCCCNC(=O)OCC#CI [3-iodo-2-propynyl butylcarbamate (IPBC)]	0	0
CCCCc1nc(Cl)c(CO)n1Cc1ccc(-c2ccccc2-c2nnn[nH]2)cc1 [Losartan] + CCCCNC(=O)OCC#CI [3-iodo-2-propynyl butylcarbamate (IPBC)]	98.3 ± 6.2	96.7 ± 5.7
CC(=O)N(CC(O)CO)c1c(I)c(C(=O)NCC(O)CO)c(I)c(C(=O)NCC(O)CO)c1I (configuration not stated) [Iohexol] + CCCCNC(=O)OCC#CI [3-iodo-2-propynyl butylcarbamate (IPBC)]	91.2 ± 8.3	93.7 ± 5.6
CC(C)(C)NC(=O)[C@@H]1CN(Cc2cccnc2)CCN1C[C@@H](O)C[C@@H](Cc1ccccc1)C(=O)N[C@H]1c2ccccc2C[C@H]1O [Indinavir sulfate] + CCCCNC(=O)OCC#CI [3-iodo-2-propynyl butylcarbamate (IPBC)]	88.5 ± 3.3	89.78 ± 0.84
CC1(C)S[C@@H]2[C@H](NC(=O)Cc3ccccc3)C(=O)N2[C@H]1C(=O)O [Benzylpenicillin sodium] + CCCCNC(=O)OCC#CI [3-iodo-2-propynyl butylcarbamate (IPBC)]	82.1 ± 6.2	97.1 ± 6.1
COCCOC(=O)C1=C(C)NC(C)=C(C(=O)OC(C)C)C1c1cccc([N+](=O)[O-])c1 (configuration not stated) [Nimodipine] + CCCCNC(=O)OCC#CI [3-iodo-2-propynyl butylcarbamate (IPBC)]	79.7 ± 7.9	87.3 ± 1.3
Clc1ccc(C(Cn2ccnc2)OCc2c(Cl)cccc2Cl)c(Cl)c1 (configuration not stated) [Isoconazole] + CCCCNC(=O)OCC#CI [3-iodo-2-propynyl butylcarbamate (IPBC)]	4.13 ± 0.64	2.83 ± 0.32
CC(c1cc2ccccc2s1)N(O)C(N)=O (configuration not stated) [Zileuton] + CCCCNC(=O)OCC#CI [3-iodo-2-propynyl butylcarbamate (IPBC)]	89.1 ± 3.3	90.8 ± 2.1
NS(=O)(=O)c1cc2c(cc1Cl)NC(CC1CCCC1)NS2(=O)=O (configuration not stated) [Cyclopenthiazide] + CCCCNC(=O)OCC#CI [3-iodo-2-propynyl butylcarbamate (IPBC)]	88.8 ± 1.4	98.48 ± 0.32
COC(=O)C1=C(C)NC(C)=C(C(=O)OCC(C)C)C1c1ccccc1[N+](=O)[O-] (configuration not stated) [Nisoldipine] + CCCCNC(=O)OCC#CI [3-iodo-2-propynyl butylcarbamate (IPBC)]	41.3 ± 8.3	34.71 ± 0.1
Clc1ccc(COC(Cn2ccnc2)c2ccc(Cl)cc2Cl)c(Cl)c1 (configuration not stated) [Miconazole] + CCCCNC(=O)OCC#CI [3-iodo-2-propynyl butylcarbamate (IPBC)]	2.8591 ± 3.6e-15	2.41 ± 0.1
NCC(O)c1ccc(O)cc1 (racemic) [(+,-)-Octopamine hydrochloride] + CCCCNC(=O)OCC#CI [3-iodo-2-propynyl butylcarbamate (IPBC)]	97.4 ± 12	95 ± 4.6
Clc1ccc(COC(Cn2ccnc2)c2ccc(Cl)cc2Cl)cc1 (configuration not stated) [Econazole nitrate] + CCCCNC(=O)OCC#CI [3-iodo-2-propynyl butylcarbamate (IPBC)]	3.18 ± 0.32	2.73 ± 0.42
CC[C@@H](CO)NC(=O)[C@@H]1C=C2c3cccc4[nH]cc(c34)C[C@H]2N(C)C1 [Methylergometrine maleate] + CCCCNC(=O)OCC#CI [3-iodo-2-propynyl butylcarbamate (IPBC)]	79.7 ± 4.8	88 ± 2

Compound	growth yield (40 h) [%]	growth yield (72 h) [%]
C[N+]1(C)CCCC(OC(=O)C(O)(c2ccccc2)c2ccccc2)C1 (configuration not stated) [Mepenzolate bromide] + CCCCNC(=O)OCC#CI [3-iodo-2-propynyl butylcarbamate (IPBC)]	83.2	85.7 ± 0.94
Cc1c(NC(C)C)c(=O)n(-c2ccccc2)n1C [Isopyrin hydrochloride] + CCCCNC(=O)OCC#CI [3-iodo-2-propynyl butylcarbamate (IPBC)]	87 ± 2.5	91.24 ± 0.63
CC1(C)S[C@@H]2[C@H](NC(=O)Cc3ccccc3)C(=O)N2[C@H]1C(=O)O [Benzathine benzylpenicillin] + CCCCNC(=O)OCC#CI [3-iodo-2-propynyl butylcarbamate (IPBC)]	102 ± 12	98 ± 9.9
Clc1ccc(C(Cn2ccnc2)OCc2ccsc2Cl)c(Cl)c1 (configuration not stated) [Tioconazole] + CCCCNC(=O)OCC#CI [3-iodo-2-propynyl butylcarbamate (IPBC)]	3.65 ± 0.16	2.52
NCc1ccccc1CC(=O)N[C@@H]1C(=O)N2C(C(=O)O)=C(CSc3nnnn3CC(=O)O)CS[C@H]12 [Ceforanide] + CCCCNC(=O)OCC#CI [3-iodo-2-propynyl butylcarbamate (IPBC)]	92.3 ± 5.6	97.1 ± 2.1
CCC1(c2ccc(N)cc2)CCC(=O)NC1=O (configuration not stated) [Glutethimide, para-amino] + CCCCNC(=O)OCC#CI [3-iodo-2-propynyl butylcarbamate (IPBC)]	111 ± 4.1	112 ± 4.5
CCOC(=O)C1=C(C)NC(C)=C(C(=O)OC)C1c1cccc([N+](=O)[O-])c1 (configuration not stated) [Nitrendipine] + CCCCNC(=O)OCC#CI [3-iodo-2-propynyl butylcarbamate (IPBC)]	79.58 ± 0.48	85.7 ± 1.1
COC(=O)C1=C(C)NC(C)=C(C(=O)OCCN(C)Cc2ccccc2)C1c1cccc([N+](=O)[O-])c1 (configuration not stated) [Nicardipine hydrochloride] + CCCCNC(=O)OCC#CI [3-iodo-2-propynyl butylcarbamate (IPBC)]	73.1 ± 1.6	94.7 ± 2.2
COC(=O)C1=C(C)NC(C)=C(C(=O)OC)C1c1ccccc1[N+](=O)[O-] [Nifedipine] + CCCCNC(=O)OCC#CI [3-iodo-2-propynyl butylcarbamate (IPBC)]	42.41 ± 0.16	55.48 ± 0.52
C=CCSCC1Nc2cc(Cl)c(S(N)(=O)=O)cc2S(=O)(=O)N1 (configuration not stated) [Althiazide] + CCCCNC(=O)OCC#CI [3-iodo-2-propynyl butylcarbamate (IPBC)]	98.16 ± 0.32	96.7 ± 0.21
Nc1ncnc2c1ncn2C1OC(COP(=O)(O)O)C(O)C1O (configuration not stated) [Adenosine 5'-monophosphate monohydrate] + CCCCNC(=O)OCC#CI [3-iodo-2-propynyl butylcarbamate (IPBC)]	79.4 ± 1.3	91.2 ± 1.1
Cc1cc(/C=C/c2ccc3cc(N(C)C)ccc3[n+]2C)c(C)n1-c1ccccc1 [Pyrvinium pamoate] + CCCCNC(=O)OCC#CI [3-iodo-2-propynyl butylcarbamate (IPBC)]	111 ± 4.5	111 ± 3.1
CCOC(=O)C1=C(C)NC(C)=C(C(=O)OC)C1c1cccc(Cl)c1Cl (configuration not stated) [Felodipine] + CCCCNC(=O)OCC#CI [3-iodo-2-propynyl butylcarbamate (IPBC)]	77.5 ± 8.3	92.9 ± 1.9
Clc1ccc(CCC(Cn2ccnc2)Sc2c(Cl)cccc2Cl)cc1 (configuration not stated) [Butoconazole nitrate] + CCCCNC(=O)OCC#CI [3-iodo-2-propynyl butylcarbamate (IPBC)]	3.18	2.62 ± 0.1
C=CCOC(Cn1ccnc1)c1ccc(Cl)cc1Cl (configuration not stated) [Enilconazole] + CCCCNC(=O)OCC#CI [3-iodo-2-propynyl butylcarbamate (IPBC)]	3.34 ± 0.16	2.94 ± 0.21
O=[N+]([O-])O[C@@H]1CO[C@H]2[C@@H]1OC[C@@H]2O [Isosorbide mononitrate] + CCCCNC(=O)OCC#CI [3-iodo-2-propynyl butylcarbamate (IPBC)]	88.2 ± 4	91.3 ± 4.1
CCN1CCC[C@H]1CNC(=O)c1c(OC)ccc(Br)c1OC [Remoxipride Hydrochloride] + CCCCNC(=O)OCC#CI [3-iodo-2-propynyl butylcarbamate (IPBC)]	101 ± 3.5	99 ± 1.5
Clc1ccc(CO/N=C(\Cn2ccnc2)c2ccc(Cl)cc2Cl)c(Cl)c1 [Oxiconazole Nitrate] + CCCCNC(=O)OCC#CI [3-iodo-2-propynyl butylcarbamate (IPBC)]	3.49 ± 0.32	2.1 ± 0.21
CCN(C(C)=O)c1cccc(-c2ccnc3c(C#N)cnn23)c1 [Zaleplon] + CCCCNC(=O)OCC#CI [3-iodo-2-propynyl butylcarbamate (IPBC)]	81.009 ± 1e-14	88.94 ± 0.42
Cc1nnc(NS(=O)(=O)c2ccc(N)cc2)s1 [Sulfamethizole] + CCCCNC(=O)OCC#CI [3-iodo-2-propynyl butylcarbamate (IPBC)]	93.7 ± 8.9	97.3 ± 7.1
